For 35 compounds, red/green cell ratio (normalised) and normalised cell number results are on record in PubChem BioAssay.

A short description of this assay: EMT-state selective cytotoxicity in co-culture – imaging, PC-3E GFP, TEM4-18 mCherry, primary screen (AID 1345086).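 On all read-outs here: cells exposed to compound for 72 h before imaging.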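 On red/green cell ratio (normalised): normalised mesenchymal count divided by normalised epithelial count so high means epithelial killing.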 Particulars: PC-3E GFP / TEM4-18 mCherry co-culture, imaging cell counts, at 1 µM; for red/green cell ratio (normalised): actives lie on both sides, counts scaled to control wells, 1 = unselective.
Where [1] appears, read: measured here: epithelial PC-3E GFP cell survival.
The mark [2] stands for this setting: measured here: mesenchymal TEM4-18 mCherry cell survival.

Active and inactive are the calls of the source.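 How the source made its calls: active means compounds killing one labelled cell type while sparing the other, by normalised counts and ratio limits, not self-fluorescent; inactive means the rest.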

Take `CCC(C)[C@H]1O[C@]2(C=C[C@@H]1C)C[C@@H]1C[C@@H](C/C=C(\C)[C@@H](OC3C[C@H](OC)C(O[C@H]4C[C@H](OC)[C@@H](O)[C@H](C)O4)[C@H](C)O3)[C@@H](C)/C=C/C=C3\COC4[C@H](OC)C(C)=C[C@@H](C(=O)O1)[C@]34O)O2` (stereo not given in full): the red/green cell ratio (normalised) is 0.83 (inactive). The same compound returned a normalised cell number under setting [1] of 1.13. The compound further displayed a normalised cell number under setting [2] of 0.93.

As for `C=C(C)n1cc(C(=O)OC)c(=O)c2cc(F)c(F)c(OC)c21`, the red/green cell ratio (normalised) is 1.15 (inactive). Further, the normalised cell number under setting [1] worked out at 0.99. The compound further returned a normalised cell number under setting [2] of 1.14.

With `COc1cc(C(O)CO)oc1C=O` (stereo not given), the red/green cell ratio (normalised) was 0.86 (inactive). This compound also returned a normalised cell number under setting [1] of 1.08. Moreover, under setting [2], the normalised cell number came to 0.93.

Regarding `COc1ccc2c(c1)CCC1C2CC[C@@]2(C)C1CC[C@@H]2O` (stereo not given in full), the red/green cell ratio (normalised) is 0.78 (inactive). Moreover, under setting [1], the normalised cell number came out at 1.46. Also, the normalised cell number under setting [2] amounted to 1.14.

On to `COc1ccc2cc(C(C)=O)ccc2c1`, for which the red/green cell ratio (normalised) was 1.13 (inactive). This compound gave a normalised cell number under setting [1] of 0.99. Under setting [2], this compound yielded a normalised cell number of 1.12.

`COc1c(N2CC[C@@H](CN)C2)c(F)cc2c(=O)c(C(=O)NO)cn(C3CC3)c12`: the red/green cell ratio (normalised) is 1.1 (inactive). This compound displayed a normalised cell number under setting [1] of 1.04. The compound further yielded a normalised cell number under setting [2] of 1.15.

`CC1(C)C(C(=O)O)N2C(=O)C[C@H]2S1(=O)=O` (stereo not given in full): the red/green cell ratio (normalised) is 0.69 (inactive). Under setting [1], the normalised cell number stood at 1.22. Under setting [2], this compound registered a normalised cell number of 0.84.

For `CC[C@@H](C)CC(=O)N1C(=S)O[C@@H]2Cc3ccccc3[C@@H]21`, the red/green cell ratio (normalised) was 0.94 (inactive). For the same compound, the normalised cell number under setting [1] worked out at 1.12. The normalised cell number under setting [2] was determined as 1.05.

Take `CCN1CCN(c2c(F)cc3c(=O)c(C(=O)O)cn4c3c2OC[C@@H]4C)CC1`: the red/green cell ratio (normalised) is 0.75 (inactive). Under setting [1], this compound gave a normalised cell number of 1.34. The normalised cell number under setting [2] stood at 1.

As for `CC1(C)C[C@@H]2C(=O)CC[C@@H]3O[C@]3(C)CC[C@H]21`, the red/green cell ratio (normalised) is 0.92 (inactive). Also, the normalised cell number under setting [1] is 0.93. For the same compound, under setting [2], the normalised cell number was determined as 0.85.

Regarding `C/C(=C\CO)CC[C@H](C)CCC[C@H](C)CCCC(C)C`, the red/green cell ratio (normalised) was 1.12 (inactive). The same compound gave a normalised cell number under setting [1] of 0.97. The compound also registered a normalised cell number under setting [2] of 1.09.

As for `CO[C@H]1OC2COC(c3ccccc3)OC2[C@H](OCc2ccccc2)[C@@H]1OCc1ccccc1` (stereo not given in full), the red/green cell ratio (normalised) is 1 (inactive). The normalised cell number under setting [1] came out at 1.15. The normalised cell number under setting [2] is 1.15.

With `O=c1c(O)cccc2cc(O)c(O)c(O)c12`, the red/green cell ratio (normalised) is 0.92 (inactive). The compound also registered a normalised cell number under setting [1] of 1.11. In addition, the normalised cell number under setting [2] was 1.02.

For the compound `CC1CCC2OC2C/C=C/C(=O)c2c(O)cc(O)cc2CC(=O)O1` (stereo not given), the red/green cell ratio (normalised) was 0.83 (inactive). The normalised cell number under setting [1] worked out at 0.88. In addition, under setting [2], the normalised cell number is 0.73.

For the compound `COC(=O)C1O[C@H](Sc2ccccc2)[C@@H](OC(=O)c2ccccc2)[C@@H](OC(=O)c2ccccc2)C1O` (stereo not given in full), the red/green cell ratio (normalised) is 0.96 (inactive). In addition, the normalised cell number under setting [1] turned out to be 1.05. The compound also showed a normalised cell number under setting [2] of 1.

`CCCc1oc(=O)cc(OC)c1CO`: the red/green cell ratio (normalised) is 0.86 (inactive). Under setting [1], this compound yielded a normalised cell number of 1.2. Under setting [2], the normalised cell number was determined as 1.03.

As to `C=C[C@@](C)(O)CCC1C(=C)C[C@H](OC(C)=O)C2C(C)(C)CCCC12C` (stereo not given in full), the red/green cell ratio (normalised) was 1.05 (inactive). For the same compound, the normalised cell number under setting [1] turned out to be 1.03. Besides, the normalised cell number under setting [2] was found to be 1.08.

As to `C=C1OC(=O)c2c(OC)cc(OC)c(C)c2C1C` (stereo not given), the red/green cell ratio (normalised) is 1 (inactive). The compound further yielded a normalised cell number under setting [1] of 0.98. The compound also registered a normalised cell number under setting [2] of 0.98.

In the case of `C[C@]12C=CC(=O)NC1CCC1C2CC[C@@]2(C)C1CC[C@@H]2C(=O)Nc1cc(C(F)(F)F)ccc1C(F)(F)F` (stereo not given in full), the red/green cell ratio (normalised) is 0.83 (inactive). The compound also displayed a normalised cell number under setting [1] of 1.1. The compound also displayed a normalised cell number under setting [2] of 0.91.

As for `CC1CC(=O)c2c(cc3c(-c4c(O)cc(O)c5c(O)c6c(cc45)OC(C)CC6=O)c(O)cc(O)c3c2O)O1` (stereo not given), the red/green cell ratio (normalised) was 0.92 (inactive). This compound yielded a normalised cell number under setting [1] of 1.06. The same compound displayed a normalised cell number under setting [2] of 0.98.

In the case of `[N-]=[N+]=NC1[C@@H](O)C2OC(c3ccccc3)OCC2O[C@@H]1Sc1ccccc1` (stereo not given in full), the red/green cell ratio (normalised) was 1.1 (inactive). The compound also returned a normalised cell number under setting [1] of 0.95. In addition, the normalised cell number under setting [2] is 1.04.

On to `O=C(O)c1cn(C2CC2)c2cc(N3CCN(c4ccc(Cl)cc4Cl)CC3)c(F)cc2c1=O`, for which the red/green cell ratio (normalised) was 0.98 (inactive). Also, under setting [1], the normalised cell number stood at 1. This compound had a normalised cell number under setting [2] of 0.98.

Turning to `C=CC(C)(C)c1[nH]c2ccccc2c1C1=C(OC)C(=O)C(c2c(C(C)(C)C=C)[nH]c3ccccc23)=C(OC)C1=O`, the red/green cell ratio (normalised) was 0.88 (inactive). In addition, under setting [1], the normalised cell number turned out to be 1.23. The normalised cell number under setting [2] was determined as 1.08.

As for `CC(=O)OCC1O[C@@H](OC(C)=O)C(NC(=O)OCc2ccccc2)[C@@H](OC(C)=O)C1OC(C)=O` (stereo not given in full), the red/green cell ratio (normalised) is 0.94 (inactive). This compound displayed a normalised cell number under setting [1] of 1.16. Moreover, the normalised cell number under setting [2] came out at 1.09.

With `CC(=O)O[C@H]1CC[C@@]2(C)C(CC[C@]3(C)C2CC=C2C4CC(C)(C)CC[C@]4(C)CC[C@]23C)C1(C)C` (stereo not given in full), the red/green cell ratio (normalised) is 1.1 (inactive). The normalised cell number under setting [1] amounted to 1.04. Under setting [2], this compound displayed a normalised cell number of 1.15.

Regarding `COc1cc(/C=C/C(=O)O)cc(OC)c1O`, the red/green cell ratio (normalised) is 1.1 (inactive). Further, the normalised cell number under setting [1] worked out at 1.09. The compound also yielded a normalised cell number under setting [2] of 1.2.

Turning to `CC(=O)OCC1O[C@H](Sc2ccc(C)cc2)[C@@H]2[C@@H](OC(=O)N2Cc2ccccc2)C1OC(C)=O` (stereo not given in full), the red/green cell ratio (normalised) is 0.83 (inactive). In addition, under setting [1], the normalised cell number was determined as 1.3. The compound also returned a normalised cell number under setting [2] of 1.08.

`O=c1c(O)c(-c2ccccc2)oc2ccc3occc3c12`: the red/green cell ratio (normalised) was 0.81 (inactive). The same compound displayed a normalised cell number under setting [1] of 1.22. Under setting [2], this compound displayed a normalised cell number of 0.99.

With `Clc1ccc2ncc(Cl)nc2c1`, the red/green cell ratio (normalised) was 1.15 (inactive). Under setting [1], this compound had a normalised cell number of 0.91. The compound also gave a normalised cell number under setting [2] of 1.05.

With `CC1(C)CC2C1CCC1(CBr)CCC3C(CC(=O)O)C(=O)OC32C1` (stereo not given), the red/green cell ratio (normalised) was 0.9 (inactive). In addition, the normalised cell number under setting [1] is 1.14. Under setting [2], this compound registered a normalised cell number of 1.02.

For `COc1cc(O)c2c(c1C)C(C(C)=O)COC2=O` (stereo not given), the red/green cell ratio (normalised) is 0.88 (inactive). Further, under setting [1], the normalised cell number was determined as 0.32. Moreover, the normalised cell number under setting [2] is 0.28.

Regarding `c1ccc(OCC2CCNC2)cc1` (stereo not given), the red/green cell ratio (normalised) is 0.83 (inactive). The compound further returned a normalised cell number under setting [1] of 1.17. Besides, the normalised cell number under setting [2] is 0.97.

For the compound `CO[C@H]1CC(O[C@@H]2/C(C)=C/C[C@@H]3C[C@@H](C[C@]4(C=C[C@H](C)[C@@H](C5CCCCC5)O4)O3)OC(=O)[C@@H]3C=C(C)[C@@H](O)C4OC/C(=C\C=C\[C@@H]2C)[C@]43O)O[C@@H](C)C1O[C@H]1C[C@H](OC)[C@@H](O)[C@H](C)O1` (stereo not given in full), the red/green cell ratio (normalised) was 1.04 (inactive). The same compound had a normalised cell number under setting [1] of 1.06. Under setting [2], this compound returned a normalised cell number of 1.1.

For `CC(=O)O[C@H]1C[C@@]2(C)C(CCC3[C@@]4(C)C=CC(=O)[C@@H](C)C4[C@H](OC(C)=O)C(=O)[C@@]32C)/C1=C(/CCC=C(C)C)C(=O)O` (stereo not given in full), the red/green cell ratio (normalised) was 0.99 (inactive). This compound also showed a normalised cell number under setting [1] of 0.92. The compound further came in with a normalised cell number under setting [2] of 0.91.

As to `C=CCOC(=O)N1C(=O)O[C@H]2C(OC(C)=O)C(COC(C)=O)O[C@H](Sc3ccc(C)cc3)[C@H]21` (stereo not given in full), the red/green cell ratio (normalised) was 0.89 (inactive). In addition, the normalised cell number under setting [1] amounted to 1.08. The compound also showed a normalised cell number under setting [2] of 0.97.
